Source: PubChem BioAssay
RTF Ca sens act = cardiac RTF calcium sensitization; activation, % at 7.2 µM; IANBD-labeled TnC RTF fluorescence at EC20 calcium; 0% EC20 calcium, 100% full calcium; AID 493008; 340,000 compounds, 0.24% hits; P19429+P45379;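 active = activation above the mean over all tested compounds plus 3 SD, cut at about 30% in these data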;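 note: rise in fluorescence read as greater calcium sensitivity of cardiac thin filaments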
RTF Ca sens inh = cardiac RTF calcium desensitization | P19429+P45379 | IANBD-labeled cardiac RTF, Ca2+ fluorescence | inhibition, % at 7.15 µM | 340,000 compounds, 0.12% hits | AID 493244;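 active = inhibition above the mean inhibition of all tested compounds plus 3 SD, cut at about 17% in these data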;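 note: assay run at fixed EC70 calcium of 1.6 mM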
LANA DNA inh = blocks KSHV LANA C-terminal domain binding to DNA; MBP-C-LANA/FAM-LBS DNA binding, fluorescence polarization; inhibition, % at 9 µM; 340,000 compounds, 0.078% hits;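 active = highest replicate inhibition at or above 60% at 9 µM, even if other replicates fall short; inactive = all replicates below 60% inhibition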;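 note: 0% = neutral control wells and 100% = 4 µM acridine orange control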
LANA-H2B inh = blocks KSHV LANA binding to histone H2A/H2B. Q9QR71. cell-free LANA-H2A/H2B peptide, fluorescence polarization. inhibition, % (test concentration not listed). 320,000 compounds, 0.6% hits. AID 2629; in the data active = inhibition mostly above about 10%, no sharp cut-off; inactive = mostly below about 6.7%
Keap1 Nrf2 FP = disrupts human Keap1 binding to Nrf2 peptide. Q14145. Keap1 Kelch-Nrf2 peptide fluorescence polarization, 1536-well. inhibition, % at 9.4 µM. 340,000 compounds, 0.15% hits. AID 504523; in the data active = inhibition above about 12%;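 note: human Keap1 Kelch domain with fluorescein labeled Nrf2 9mer peptide probe; 0% = neutral control wells and 100% = peptide positive control; higher means more block of Keap1 binding to Nrf2 peptide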
Target sequence (Q14145 whole entry, looked up, the tested form may be a part): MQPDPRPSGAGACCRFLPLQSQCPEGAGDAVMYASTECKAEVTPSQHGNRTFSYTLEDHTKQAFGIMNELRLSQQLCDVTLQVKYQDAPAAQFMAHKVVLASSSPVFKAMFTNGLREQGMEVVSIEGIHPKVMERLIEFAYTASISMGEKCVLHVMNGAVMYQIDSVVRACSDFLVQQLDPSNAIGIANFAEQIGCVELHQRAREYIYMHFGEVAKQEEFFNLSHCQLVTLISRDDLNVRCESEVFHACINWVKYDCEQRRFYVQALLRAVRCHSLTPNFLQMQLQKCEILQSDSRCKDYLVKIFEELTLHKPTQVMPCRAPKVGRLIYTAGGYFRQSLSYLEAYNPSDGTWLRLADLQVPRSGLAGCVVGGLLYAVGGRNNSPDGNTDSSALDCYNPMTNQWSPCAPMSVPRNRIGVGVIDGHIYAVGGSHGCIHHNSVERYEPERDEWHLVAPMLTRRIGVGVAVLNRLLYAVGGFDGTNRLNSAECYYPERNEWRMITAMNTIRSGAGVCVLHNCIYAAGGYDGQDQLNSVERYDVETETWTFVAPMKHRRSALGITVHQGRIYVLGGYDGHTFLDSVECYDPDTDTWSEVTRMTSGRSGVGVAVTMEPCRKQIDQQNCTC
Starred values were filed as active, the others as inactive; . = no result given; + = active, no number. In the library only some 1% were active in any assay of this set; here they are far more common.

SMILES	RTF Ca sens act	RTF Ca sens inh	LANA DNA inh	LANA-H2B inh	Keap1 Nrf2 FP
Cc1ccc(S(=O)(=O)c2c(C)nn(C(C)(C)C)c2OC(=O)c2ccc(Br)o2)cc1	-1	3	2	7	-3
COc1cccc(COC(=O)C2CCN(S(=O)(=O)c3ccc(C)cc3C)CC2)c1OC	3	7	-3	27*	0
Cc1nc2c(C)cccn2c1/C(O)=C1\C(=O)C(=O)N(CCN(C)C)C1c1ccccc1 (stereo not given)	0	-6	0	12*	-3
CCCCN(C(=O)CSc1nnc(-c2ccccc2OC)n1C)c1c(N)n(Cc2ccccc2)c(=O)[nH]c1=O	-2	3	1	+	-6
Cc1noc(C)c1C(=O)Nc1ccc(-c2nnc3n2CCCCC3)cc1	-4	-4	2	-7	-3
COc1cccc(NC(=O)c2ccc(NC(=O)C(C)(C)C)cc2)c1	10	-9	0	0	-2
CNc1nnc(C(F)(F)F)s1	-4	6	-1	16*	4
COc1cc(Cl)c(S(=O)(=O)NCc2cccnc2)cc1Cl	5	4	2	0	-1
Cc1cc(C(=O)NCC(=O)Nc2c(C)cccc2C)c(C)o1	0	-3	0	167*	3
CCOc1ccccc1NC(=O)NCCN1CCCCC1	1	3	-1	15*	0
COc1cc2c(cc1OC)C(C)=NC1(CCCCC1)C2	0	-13	0	8.0*	-4
C=CCN1C=C/C(=C\C=C(C#N)C#N)c2ccccc21	0	-3	-2	-23	-7
COc1ccc(C)cc1NC(=O)CC1COc2ccccc2O1 (stereo not given)	67*	-14	-1	1	-1
CC(C)NC(=O)c1cc2nc(-c3ccco3)cc(C(F)(F)F)n2n1	2	-3	1	-7	-5
Cc1ccc(NC(=O)O/N=C/c2ccc(F)cc2)cc1	37*	-6	1	3	-3
CCNC(=S)Nc1ccc2ncoc2c1	4	-8	0	31*	2
O=C(O)c1ccc2c(=O)n3c(nc2c1)/C(=C/c1ccccc1C(F)(F)F)CCCC3	0	5	0	-4	0
Cc1cc([N+](=O)[O-])nn1CCC(=O)NC1CCCCCC1	1	-6	-1	2	-2
CCOC(=O)CNC(=O)c1c(C)nn(C)c1Cl	0	5	-1	4	-2
CCCCCn1c(=O)[nH]c2cc(C(=O)NCc3ccco3)ccc2c1=O	8	3	2	5	-1
Cn1cncc1C#Cc1c(C=O)n(C)c2ccccc12	-4	-14	0	-2	4
COc1ccccc1NC(=O)c1c([N+](=O)[O-])cnn1C	1	-23	1	15*	3
Cc1cc(C)c(-c2c(O)c3cccc4c3n(c2=O)CCC4)c(C)c1	-4	-5	1	1	-1
Cc1ccc(/C=C2\SC(=O)N(CCC(=O)N3CCN(C)CC3)C2=O)cc1	-12	9	-3	2	-3
COc1ccc(N=C2S/C(=C\c3ccc(OCC(=O)O)cc3)C(=O)N2CCc2c[nH]c3ccccc23)cc1	-8	5	1	.	-5
O=C1N=c2ccccc2=C1c1sc(=S)n(NC(=O)c2cccc(O)c2)c1O	-4	0	-1	.	1
CCOc1ccc(NC(=O)CCN2C(=O)C3CCCCC3C2=O)cc1OCC (stereo not given)	-2	-8	3	1	5
